The values that follow come from PubChem BioAssay.

Test [1] in a line: antimalarial activity against Dd2 strain (AID 2302;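 active means growth inhibition above 50% at the single 2 µM test dose, taken to imply half-maximal potency below 2 µM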;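 further: 0% = DMSO untreated growth and 100% = chloroquine plus artemisinin killed control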). Conditions: P. falciparum Dd2 in RBCs, LDH growth readout, 72 h; at 2 µM; active compounds read high.
The nature of test [2]: HepG2 cytotoxicity, primary screen, cytotoxicity control for P. falciparum antimalarial project, cell-based, ATP luminescence (AID 2303;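 active means inhibition above 50%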;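 further: 0% = DMSO wells and 100% = digitonin-killed cells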). Conditions: HepG2 viability, 24-48 h, at 10 µM, active compounds read high.
In test [3] the target is L-lactate dehydrogenase (Plasmodium falciparum (isolate CDC / Honduras)) (UniProt Q27743). The test can be described thus: PfLDH activity inhibition – cell lysate, 3D7 strain, counter-screen for P. falciparum growth inhibition project (AID 2304).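 Further: 0% = vehicle and 100% = reference inhibitor.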 As to conditions: P. falciparum 3D7 crude extract, LDH APAD/NBT absorbance; at 2 µM; active compounds read high.
Sequence of L-lactate dehydrogenase (Plasmodium falciparum (isolate CDC / Honduras)) (Q27743 whole entry, looked up): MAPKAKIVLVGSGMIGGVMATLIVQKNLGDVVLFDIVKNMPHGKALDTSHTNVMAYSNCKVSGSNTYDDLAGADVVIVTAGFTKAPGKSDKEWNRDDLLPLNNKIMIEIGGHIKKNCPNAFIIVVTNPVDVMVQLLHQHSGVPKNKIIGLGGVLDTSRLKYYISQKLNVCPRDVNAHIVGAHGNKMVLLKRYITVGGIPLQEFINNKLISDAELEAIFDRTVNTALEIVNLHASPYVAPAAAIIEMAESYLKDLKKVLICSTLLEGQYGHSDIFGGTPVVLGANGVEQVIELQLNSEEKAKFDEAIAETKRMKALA
Test [4] in a line: inhibition of 3D7 malaria parasite growth – strain 3D7 (AID 2306).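 Further: 0% = DMSO wells and 100% = chloroquine plus artemisinin control wells.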 As to conditions: P. falciparum 3D7 erythrocytic growth, LDH absorbance, 72 h; at 2 µM; active compounds read high.
Test [5] concerns the target Calcium-dependent protein kinase 1 (Plasmodium falciparum (isolate 3D7)) (UniProt P62344). The test is described as follows: PfCDPK1 kinase inhibitors, biochemical, TCAMS library (AID 1159585; cut-off not given, nearly all actives have IC50 up to about 0.98 µM;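 further: inhibitors leave more ATP so luminescence rises with inhibition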). Conditions: recombinant PfCDPK1, Kinase-Glo ATP depletion luminescence.
Test [6] concerns the target Plasmodium falciparum protein kinase 6 (PK6, PF3D7_1337100) (UniProt Q8IDW1). The test can be described thus: PfPK6 kinase inhibitors, biochemical, TCAMS library (AID 1159586). As to conditions: recombinant PfPK6, Kinase-Glo ATP depletion luminescence.
The target in test [7] is Protein kinase 7 (PK7), Plasmodium falciparum 3D7 (PF3D7_0213400) (UniProt Q7YTF7). The test can be described thus: inhibition of Plasmodium PK7 catalytic activity – biochemical, TCAMS antimalarial set, Kinase-Glo luminescence (AID 1159587). As to conditions: recombinant PfPK7, Kinase-Glo ATP depletion luminescence.
Sequence of Protein kinase 7 (PK7), Plasmodium falciparum 3D7 (PF3D7_0213400) (Q7YTF7 1-343): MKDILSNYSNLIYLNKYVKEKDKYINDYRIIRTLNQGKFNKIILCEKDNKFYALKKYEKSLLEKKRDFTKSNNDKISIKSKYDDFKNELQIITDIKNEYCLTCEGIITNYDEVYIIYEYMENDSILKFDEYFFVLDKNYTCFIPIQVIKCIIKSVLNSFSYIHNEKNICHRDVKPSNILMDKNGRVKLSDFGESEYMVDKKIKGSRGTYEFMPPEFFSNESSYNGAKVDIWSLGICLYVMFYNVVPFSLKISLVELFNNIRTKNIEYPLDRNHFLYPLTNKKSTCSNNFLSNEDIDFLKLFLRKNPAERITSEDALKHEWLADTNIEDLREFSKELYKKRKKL
For test [8], the target named is Calcium-dependent protein kinase 4 (Plasmodium falciparum (isolate 3D7)) (UniProt Q8IBS5). The test is described as follows: PfCDPK4 kinase inhibitors, biochemical, TCAMS library (AID 1159588; cut-off not given, nearly all actives have IC50 up to about 0.91 µM). As to conditions: recombinant PfCDPK4, Kinase-Glo ATP depletion luminescence.
Sequence of Calcium-dependent protein kinase 4 (Plasmodium falciparum (isolate 3D7)) (Q8IBS5 whole entry, looked up): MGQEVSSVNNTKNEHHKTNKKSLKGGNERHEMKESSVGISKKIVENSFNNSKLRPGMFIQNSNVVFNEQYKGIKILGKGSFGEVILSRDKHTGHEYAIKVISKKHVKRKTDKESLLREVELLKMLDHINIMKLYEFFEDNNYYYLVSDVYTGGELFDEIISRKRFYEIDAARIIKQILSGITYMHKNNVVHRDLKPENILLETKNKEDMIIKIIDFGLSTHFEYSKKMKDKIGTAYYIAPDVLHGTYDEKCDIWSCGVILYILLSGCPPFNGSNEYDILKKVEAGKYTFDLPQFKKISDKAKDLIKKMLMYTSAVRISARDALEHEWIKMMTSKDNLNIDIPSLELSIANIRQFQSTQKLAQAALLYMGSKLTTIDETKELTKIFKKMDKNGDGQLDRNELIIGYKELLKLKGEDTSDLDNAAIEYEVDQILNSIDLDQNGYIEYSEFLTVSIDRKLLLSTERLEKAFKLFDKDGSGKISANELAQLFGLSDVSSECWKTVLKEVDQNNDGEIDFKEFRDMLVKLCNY

Unmarked numbers belong to inactive results. For some assays here: Potency and affinity values are given separately. Calls of active or inactive are those of the source. Unless noted, how the calls were made is not given here.

Sequence of Plasmodium falciparum protein kinase 6 (PK6, PF3D7_1337100) (Q8IDW1 1-305): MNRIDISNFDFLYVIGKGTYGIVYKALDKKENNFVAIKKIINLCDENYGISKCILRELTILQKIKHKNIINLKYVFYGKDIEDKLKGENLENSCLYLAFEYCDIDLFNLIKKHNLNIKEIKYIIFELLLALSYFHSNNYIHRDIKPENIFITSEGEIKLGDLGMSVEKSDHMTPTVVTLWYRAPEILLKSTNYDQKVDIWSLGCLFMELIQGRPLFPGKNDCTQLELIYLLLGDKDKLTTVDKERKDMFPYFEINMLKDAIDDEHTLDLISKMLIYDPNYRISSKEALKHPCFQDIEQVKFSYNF
Sequence of Calcium-dependent protein kinase 1 (Plasmodium falciparum (isolate 3D7)) (P62344 whole entry, looked up): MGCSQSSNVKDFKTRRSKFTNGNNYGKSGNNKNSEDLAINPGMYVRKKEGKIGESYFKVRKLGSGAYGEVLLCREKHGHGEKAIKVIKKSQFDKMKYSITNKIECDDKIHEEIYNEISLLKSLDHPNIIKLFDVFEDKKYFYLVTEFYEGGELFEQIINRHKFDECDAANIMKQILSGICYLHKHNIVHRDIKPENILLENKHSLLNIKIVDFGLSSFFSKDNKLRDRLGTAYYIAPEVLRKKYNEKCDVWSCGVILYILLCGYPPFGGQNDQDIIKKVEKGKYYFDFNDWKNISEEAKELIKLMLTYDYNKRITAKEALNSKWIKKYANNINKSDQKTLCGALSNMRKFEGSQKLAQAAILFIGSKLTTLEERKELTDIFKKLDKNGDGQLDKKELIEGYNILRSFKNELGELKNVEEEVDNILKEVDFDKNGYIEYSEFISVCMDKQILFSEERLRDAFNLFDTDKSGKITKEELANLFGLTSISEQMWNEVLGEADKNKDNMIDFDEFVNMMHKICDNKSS

In the case of `COc1ccc(-c2ccc(NC(=O)c3cccc(Cl)c3)cc2)cc1CN1CCN(C)CC1`, the growth inhibition is 33% in test [1] and 90% (active) in test [4]. The inhibition in test [2] was 42%; in test [3] it was -2%. Further, the result in test [5], in test [6], in test [7] and in test [8] was inactive.

`COc1ccc2nccc([C@@H](O)CN3CCC(NCCOc4cccc(C(F)(F)F)c4Cl)CC3)c2c1`: the growth inhibition in test [1] is 98% (active); in test [4], 100% (active). Besides, the inhibition in test [2] is 13%; in test [3] it was -3%. The result in test [5], in test [6], in test [7] and in test [8] was inactive.

Take `Cn1cnc(CCNC(=O)c2cccc(-c3csc(-c4nc5ccccc5[nH]4)c3)c2)c1`: the growth inhibition was 26% in test [1] and 101% (active) in test [4]. Besides, the inhibition in test [2] was 33%; in test [3], 0%. The result in test [5], in test [6], in test [7] and in test [8] was inactive.

As to `COc1ccc2nc3cc(Cl)ccc3c(NCCCCN3CCNCC3)c2c1`, the growth inhibition in test [1] was 75% (active); in test [4], 102% (active). The inhibition is 29% in test [2] and -5% in test [3]. Besides, the outcome in test [5], in test [6], in test [7] and in test [8] was inactive.

With `COc1ccccc1-n1c(SCC(=O)c2ccc3c(c2)CC(=O)N3C)nnc1-c1cccs1`, the growth inhibition in test [1] is 55% (active); in test [4] it was 95% (active). Also, the inhibition is 7% in test [2] and -3% in test [3]. In addition, the result in test [5], in test [6], in test [7] and in test [8] was inactive.

In the case of `CN(C)Cc1ccc(O)c(-c2ccc(C(C)(C)C)cc2)n1`, the growth inhibition in test [1] is 25%; in test [4], 86% (active). Moreover, the inhibition in test [2] was -1%; in test [3], -5%. For the same compound, the outcome in test [5], in test [6], in test [7] and in test [8] was inactive.

Take `COc1ccc2nccc(N3CCN(CCNCc4ccc5c(n4)NC(=O)CS5)CC3)c2n1`: the growth inhibition in test [1] was 67% (active); in test [4] it was 100% (active). The inhibition is 10% in test [2] and 1% in test [3]. Moreover, the result in test [5], in test [6], in test [7] and in test [8] was inactive.

Take `CCOc1cc(C(=O)Nc2ccc3nc(N4CCN(C)CC4)cc(C)c3c2)cc(OCC)c1OCC`: the results for the growth inhibition in test [1] and in test [4] were 50% (active) and 97% (active), respectively. Besides, the inhibition in test [2] was 14%; in test [3], -1%. In addition, the outcome in test [5], in test [6], in test [7] and in test [8] was inactive.

Consider `CCN1CCN(CCCNc2c3ccc(Cl)cc3nc3ccc(O)cc23)CC1`, for which the growth inhibition in test [1] was 1%; in test [4], 103% (active). Besides, the inhibition in test [2] is 32%; in test [3] it was -3%. The outcome in test [5], in test [6], in test [7] and in test [8] was inactive.

Consider `Cc1ccc2nc(-c3ccc(C=CC(=O)NC4CCN(Cc5ccccc5)CC4)cc3)[nH]c2c1`, for which the results for the growth inhibition in test [1] and in test [4] were 92% (active) and 101% (active), respectively. For the same compound, the results for the inhibition in test [2] and in test [3] were 9% and -1%, respectively. The outcome in test [5], in test [6], in test [7] and in test [8] was inactive.

As to `CCCC1(NC[C@@H](O)[C@H](Cc2ccccc2)NC(=O)c2cc(NCC)cc(N3CCCCS3(=O)=O)c2)CCCCC1`, the growth inhibition in test [1] is 98% (active); in test [4], 101% (active). Besides, the inhibition in test [2] is 4%; in test [3] it was -4%. Also, the result in test [5], in test [6], in test [7] and in test [8] was inactive.

For `O=[N+]([O-])c1ccc(C2=NN(S(=O)(=O)c3c(Cl)cc(Cl)cc3Cl)CCCC2)cc1`, the growth inhibition in test [1] was 98% (active); in test [4], 99% (active). Besides, the inhibition was 5% in test [2] and 0% in test [3]. For the same compound, the outcome in test [5], in test [6], in test [7] and in test [8] was inactive.

Consider `O=C(NC(NC(=S)Nc1ccc([N+](=O)[O-])cc1)C(Cl)(Cl)Cl)c1cccc(Cl)c1` (configuration not stated), for which the growth inhibition in test [1] was 100% (active); in test [4], 97% (active). For the same compound, the inhibition in test [2] is 24%; in test [3], 0%. For the same compound, the outcome in test [5], in test [6], in test [7] and in test [8] was inactive.

`O=C(Cc1cnc[nH]1)Nc1ccc(-c2ccc(-c3nc4ccc(F)cc4[nH]3)cc2)cc1`: the growth inhibition in test [1] is 91% (active); in test [4], 100% (active). Besides, the inhibition in test [2] was 39%; in test [3], 0%. Moreover, the outcome in test [5], in test [6], in test [7] and in test [8] was inactive.

In the case of `CC1CN(Cc2cccc(-c3ccc(-c4nc5ccccc5[nH]4)cc3)c2)CC(C)O1` (configuration not stated), the growth inhibition in test [1] was 88% (active); in test [4] it was 90% (active). Also, the figures for the inhibition in test [2] and in test [3] were 37% and -6%, respectively. The outcome in test [5], in test [6], in test [7] and in test [8] was inactive.

Consider `Cc1cc(CN2CC[C@H](NC(=O)c3ccc(Cl)c(Cl)c3)C2)ccc1OCCN1CCNCC1`, for which the growth inhibition in test [1] was 1%; in test [4] it was 94% (active). The figures for the inhibition in test [2] and in test [3] were 15% and -1%, respectively. Besides, the outcome in test [5], in test [6], in test [7] and in test [8] was inactive.

For the compound `O=C(/C=C/c1ccc(Cl)c(Cl)c1)NCCCCCCN1CCCN(C(=O)Nc2ccc(C(F)(F)F)cc2)CC1`, the growth inhibition in test [1] was 25%; in test [4], 100% (active). In addition, the inhibition in test [2] was 47%; in test [3] it was -8%. Further, the outcome in test [5], in test [6], in test [7] and in test [8] was inactive.

Take `COc1cc(C(=O)NC2CCN(Cc3ccccc3)CC2)ccc1-c1nc2cc(Cl)c(Cl)cc2[nH]1`: the growth inhibition is 100% (active) in test [1] and 103% (active) in test [4]. The inhibition was 14% in test [2] and 4% in test [3]. Also, the outcome in test [5], in test [6], in test [7] and in test [8] was inactive.

For `O=C(/C=C/c1ccc(Cl)c(Cl)c1)NC1CCC(CN2CCC(c3cc4ccccc4[nH]3)CC2)CC1` (configuration not stated), the figures for the growth inhibition in test [1] and in test [4] were -7% and 96% (active), respectively. The inhibition in test [2] is 19%; in test [3] it was 1%. For the same compound, the result in test [5], in test [6], in test [7] and in test [8] was inactive.
